Test results: PubChem BioAssay (Tox21)
Results filed as inconclusive are left out. Calls of active or inactive are those of the source. Unless noted, calls follow the shape of the full dose curve.

Test: qHTS assay to identify small molecule agonists of the NFkB signaling pathway - cell viability counter screen (AID 1159515); also: nearly all actives have a fitted effect of over 55% in size
Conditions: NFkB-bla ME-180 viability, CellTiter-Glo luminescence, 5 h; series mostly up to 61 µM; activity, negative = cytotoxic: at the top concentration
Method in brief: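 5 hr compound treatment of NFkB-bla ME-180 cells (2,000/well, seeded overnight beforehand), followed by reporter substrate for 1.5 hr. CellTiter-Glo added afterward; luminescence after 30 min RT.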
% is scaled to controls: 0 for no effect and ±100 for the full control effect.

Compound | activity, negative = cytotoxic
NC(=O)c1cc([N+](=O)[O-])cc([N+](=O)[O-])c1 | 4.35% (inactive)
CN1CCC(O)(c2ccc(F)cc2)C(C(=O)c2ccc(F)cc2)C1 (centres undefined) | 11.6% (inactive)
O=[N+]([O-])c1ccc2c3c(cccc13)CC2 | 0.876% (inactive)
O=NN1CCCCC1 | -1.83% (inactive)
CCCCc1ccc(O)cc1 | -10.1% (inactive)
CC(Oc1ccc(Oc2ncc(C(F)(F)F)cc2Cl)cc1)C(=O)O (centres undefined) | -9.47% (inactive)
Clc1ccccc1N1CCNCC1 | 6.63% (inactive)
CC(CC(C#N)(c1ccccc1)c1ccccc1)N(C)C (centres undefined) | -29.1% (inactive)
CC(Cl)(Cl)[N+](=O)[O-] | 13.5% (inactive)
OCCBr | -6.35% (inactive)
OC(Cn1cncn1)(c1ccc(F)cc1)c1ccccc1F (centres undefined) | 0.54% (inactive)
N#CC(Cl)(Cl)Cl | 2.65% (inactive)
CCCCOC(=O)c1ccccc1C(=O)O | 9% (inactive)
N#Cc1c(Cl)cccc1Cl | 4.88% (inactive)
CC(=O)Nc1cc([As](=O)(O)O)ccc1O | -0.553% (inactive)
COP(N)(=S)Oc1ccccc1C(=O)OC(C)C (centres undefined) | 10.2% (inactive)
CC1CCC(=O)O1 (centres undefined) | 17.2% (inactive)
CC(COc1ccc(Oc2ccccc2)cc1)Oc1ccccn1 (centres undefined) | -2.14% (inactive)
CNC(=O)Oc1ccc(N(C)C)c(C)c1 | 8.8% (inactive)

Compound | activity, negative = cytotoxic
O=[N+]([O-])c1cccc(O)c1 | -0.0523% [at 78.8 µM] (inactive)
CNC(=O)Oc1c(C(C)(C)C)cc(C)cc1C(C)(C)C | -0.7% (inactive)
C[N+](C)=CCl | 15% (inactive)
CCOC(=O)C(c1c(O)c2ccccc2oc1=O)c1c(O)c2ccccc2oc1=O | 0.672% (inactive)
COCC(=O)N(c1c(C)cccc1C)N1CCOC1=O | 7.14% (inactive)
Cc1ncc2n1-c1ccc(Cl)cc1C(c1ccccc1F)=NC2 | -16.2% (inactive)
O=CNC(N1CCN(C(NC=O)C(Cl)(Cl)Cl)CC1)C(Cl)(Cl)Cl (centres undefined) | 5.84% (inactive)
CCOC(=O)CP(=O)(OCC)OCC | 8.9% (inactive)
C#C[C@]1(O)C=C[C@H]2[C@@H]3CCC4=CC(=O)CC[C@@H]4[C@H]3CC[C@@]21CC | -1.3% (inactive)
O=C(Nc1ccccc1)N(Cc1ccc(Cl)cc1)C1CCCC1 | 0.0015% (inactive)
C[C@@H]1CN(C2CCC(C#N)(c3ccc(F)cc3)CC2)CC[C@]1(C(=O)O)c1ccccc1 (some centres undefined) | -8.03% (inactive)
C[C@]12CC[C@H]3[C@@H](CC=C4C[C@@H](O)CC[C@@]43C)[C@@H]1CC[C@@H]2O | 3.3% (inactive)
CC(C(O)c1ccccc1)N(C)C/C=C/c1ccccc1 (centres undefined) | -5.41% (inactive)
O=C(Oc1ccc(Br)cc1)N1CCN2CCC1CC2 | 0.716% (inactive)
CN/C(=N\[N+](=O)[O-])NCC1CCOC1 (centres undefined) | 0.506% (inactive)
CN1CCN(C(=O)O[C@H]2c3nccnc3C(=O)N2c2ccc(Cl)cn2)CC1 | -2.08% (inactive)
CCC/C(=N\OCC)C1=C(O)CC(CC(C)SCC)CC1=O (centres undefined) | 8.12% [at 78.8 µM] (inactive)
COC(=O)C1=CCCN(C)C1 | -3.85% (inactive)
CCC(C)n1c(=O)[nH]c(C)c(Br)c1=O (centres undefined) | 4.34% (inactive)

Test: qHTS assay to identify small molecule agonists of the endoplasmic reticulum stress response signaling pathway (AID 1159516; active = well fitted activation curve with a large enough effect in the signal ratio in the repeat runs, not every such curve was filed as active; the % refers to the signal ratio)
Conditions: ESRE-bla HeLa, ER stress beta-lactamase reporter, 5 h; series mostly up to 61 µM; activation: at the top concentration
Method in brief: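 Reporter HeLa cells (ESRE-beta-lactamase) underwent 5 hr compound incubation at 37 C and 5% CO2 in quantitative HTS format. Detection followed 2 hr of FRET substrate loading at room temperature.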

Compound | activation
NC(=O)c1cc([N+](=O)[O-])cc([N+](=O)[O-])c1 | -1.61% (inactive)
CN1CCC(O)(c2ccc(F)cc2)C(C(=O)c2ccc(F)cc2)C1 (centres undefined) | -5.43% (inactive)
O=[N+]([O-])c1ccc2c3c(cccc13)CC2 | -6.58% (inactive)
O=NN1CCCCC1 | 3.48% (inactive)
CCCCc1ccc(O)cc1 | 0.494% (inactive)
CC(Oc1ccc(Oc2ncc(C(F)(F)F)cc2Cl)cc1)C(=O)O (centres undefined) | 1.52% (inactive)
Clc1ccccc1N1CCNCC1 | 3.15% (inactive)
CC(CC(C#N)(c1ccccc1)c1ccccc1)N(C)C (centres undefined) | 0.332% (inactive)
OCCBr | 2.85% (inactive)
OC(Cn1cncn1)(c1ccc(F)cc1)c1ccccc1F (centres undefined) | 1.92% (inactive)
N#CC(Cl)(Cl)Cl | 1.17% (inactive)
CCCCOC(=O)c1ccccc1C(=O)O | 1.91% (inactive)
N#Cc1c(Cl)cccc1Cl | 0.435% (inactive)
CC(=O)Nc1cc([As](=O)(O)O)ccc1O | -0.248% (inactive)
COP(N)(=S)Oc1ccccc1C(=O)OC(C)C (centres undefined) | -0.179% (inactive)
CC(COc1ccc(Oc2ccccc2)cc1)Oc1ccccn1 (centres undefined) | -0.469% (inactive)

Compound | activation
CNC(=O)Oc1ccc(N(C)C)c(C)c1 | -0.062% (inactive)
O=[N+]([O-])c1cccc(O)c1 | 0.799% [at 78.8 µM] (inactive)
CNC(=O)Oc1c(C(C)(C)C)cc(C)cc1C(C)(C)C | -1.35% (inactive)
CCOC(=O)C(c1c(O)c2ccccc2oc1=O)c1c(O)c2ccccc2oc1=O | -0.342% (inactive)
CCOC(=O)CP(=O)(OCC)OCC | -0.56% (inactive)
C#C[C@]1(O)C=C[C@H]2[C@@H]3CCC4=CC(=O)CC[C@@H]4[C@H]3CC[C@@]21CC | -4.14% (inactive)
C[C@@H]1CN(C2CCC(C#N)(c3ccc(F)cc3)CC2)CC[C@]1(C(=O)O)c1ccccc1 (some centres undefined) | 0.0164% (inactive)
C[C@]12CC[C@H]3[C@@H](CC=C4C[C@@H](O)CC[C@@]43C)[C@@H]1CC[C@@H]2O | 2.45% (inactive)
CC(C(O)c1ccccc1)N(C)C/C=C/c1ccccc1 (centres undefined) | 1.2% (inactive)
O=C(Oc1ccc(Br)cc1)N1CCN2CCC1CC2 | 6.81% (inactive)
CN/C(=N\[N+](=O)[O-])NCC1CCOC1 (centres undefined) | -0.565% (inactive)
CN1CCN(C(=O)O[C@H]2c3nccnc3C(=O)N2c2ccc(Cl)cn2)CC1 | 1.09% (inactive)
CCC/C(=N\OCC)C1=C(O)CC(CC(C)SCC)CC1=O (centres undefined) | 4.84% [at 78.8 µM] (inactive)
COC(=O)C1=CCCN(C)C1 | -0.696% (inactive)
CCC(C)n1c(=O)[nH]c(C)c(Br)c1=O (centres undefined) | -0.205% (inactive)
